Calls of active or inactive are those of the source. The call rests on the fitted dose curve; in most records, active means well fitted curve in the direction sought with a large enough effect; inconclusive means small, poorly fitted or top-dose-only effect, or effect the other way, or another doubt; inactive means no such curve, though single readings can be large or run the other way.
Test: Inducers of the Endoplasmic Reticulum Stress Response (ERSR) in human glioma: Validation (AID 504836)
Summary of the method: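 ERSR induction read as luciferase luminescence (Bright-Glo, 10 min at room temperature) in stably transfected human U87-MG glioma cells exposed to compounds for 16 h, using GRP78 as sensor.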

| Compound | outcome |
| --- | --- |
| CN(C)c1nc(N(C)C)nc(N(C)C)n1 | inactive |
| CCOC(=O)N1CCC(=C2c3ccc(Cl)cc3CCc3cccnc32)CC1 | inactive |
| CCN(CC)CCNC(=O)c1cc(Cl)c(N)cc1OC | inactive |
| COc1ccccc1OCCNCC(O)COc1cccc2[nH]c3ccccc3c12 (stereo not given) | inactive |
| Clc1ccc2c(c1)C(N1CCNCC1)=Nc1ccccc1O2 | inactive |
| COc1cc2nc(N3CCN(C(=O)C4COc5ccccc5O4)CC3)nc(N)c2cc1OC (stereo not given) | inactive |
| CNC1(C)C2CCC(C2)C1(C)C (stereo not given) | inactive |
| CN1CCN(CCCN2c3ccccc3Sc3ccc(C(F)(F)F)cc32)CC1 | inactive |
| Cc1[nH]c(=O)c(C#N)cc1-c1ccncc1 | inactive |
| CN(C)CCOC(C)(c1ccccc1)c1ccccn1 (stereo not given) | inactive |
| CC(=O)N[C@@H](CS)C(=O)O | inactive |
| O=C1Cc2cc(CCN3CCN(c4nsc5ccccc45)CC3)c(Cl)cc2N1 | inactive |
| Cn1cnc([N+](=O)[O-])c1Sc1ncnc2nc[nH]c12 | inactive |
| COc1ccc([C@@H]2Sc3ccccc3N(CCN(C)C)C(=O)[C@@H]2OC(C)=O)cc1 | inactive |
| CN(C)CCC=C1c2ccccc2C=Cc2ccccc21 | inactive |
| CC(C)NCC(O)COc1cccc2[nH]ccc12 (stereo not given) | inactive |
| O=C(CCCN1CCC(O)(c2ccc(Cl)cc2)CC1)c1ccc(F)cc1 | inactive |
| CN(Cc1cnc2nc(N)nc(N)c2n1)c1ccc(C(=O)N[C@@H](CCC(=O)O)C(=O)O)cc1 | inactive |
| Cn1ccc2cc3c(cc21)CCN3C(=O)Nc1cccnc1 | inactive |
| NC(=O)c1cn(Cc2c(F)cccc2F)nn1 | inactive |

Reference: PubChem BioAssay (NCATS)
